Assay results as given in PubChem BioAssay AID2314 (National Center for Advancing Translational Sciences (NCATS), 2010).
Hit rate of the full screen: of about 300,000 compounds, about 37,000 (12%) were called active. Rule as the data show it: active = max response mostly above about 13% (no sharp cut-off); inactive = mostly below about 14%. This excerpt belongs to a sample that is enriched for actives.

Assay: Cycloheximide Counterscreen for Small Molecule Inhibitors of Shiga Toxin; also: read at 38.3 µM for the half of the compounds with a filed dose; 0% is about no effect
Settings: cell reporter, cycloheximide protein synthesis inhibition counterscreen; active compounds read high

Row | Compound | max response
1 | NC(=O)COC(=O)/C=C/c1ccc2ccccc2n1 | 16.4% (active)
2 | Cc1ccc(C(=O)OCc2nc(N)nc(Nc3ccccc3C)n2)cc1 | -0.878% (inactive)
3 | CC1(c2ccc3ccccc3c2)NC(=O)N(CC(N)=O)C1=O (stereo unspecified) | -1.55% (inactive)
4 | O=C(NCc1cccnc1)C(=O)Nc1nc(-c2ccccc2)cs1 | 39.9% (active)
5 | CCC(C)N1C(=S)SC(C)(C)C1N(O)C(=O)NC1CCCCC1 (stereo unspecified) | -3% (inactive)
6 | COc1cc([N+](=O)[O-])cc([N+](=O)[O-])c1NC(=O)N1CCOCC1 | -3.17% (inactive)
7 | COCCn1c(C)cc(C2=NNC(=Nc3ccc(F)cc3)SC2)c1C | 31.2% (active)
8 | CC1CCN(C(=S)NC2CC3CCC2C3)CC1 (stereo unspecified) | -2.5% (inactive)
9 | CCOC(=O)c1cnc(-c2ccccc2)nc1Oc1ccc(C)cc1 | -0.445% (inactive)
10 | CCNC(=O)c1cnn(-c2ccccc2)c1-c1ccccc1 | -0.397% (inactive)
11 | CCC1C(=O)c2ccccc2N(C)C1=O (stereo unspecified) | -0.886% (inactive)
12 | O=S(=O)(Nc1ccc(Oc2ncccn2)c(Cl)c1)c1ccc(F)cc1 | 5.26% (inactive)
13 | CC(=O)[O][Sn]([c]1ccccc1)([c]1ccccc1)[c]1ccccc1 | -16.7% (inactive)
14 | NS(=O)(=O)c1ccc(CNC(=O)c2cnccn2)cc1 | -2.6% (inactive)
15 | COc1ccc(/C=N/NC(=O)Nc2ccc3nsnc3c2)c(OC)c1 | -1.93% (inactive)
16 | COCc1cc(C)nc2sc(C(=O)NC3CCCCC3)c(N)c12 | 11.4% (inactive)
17 | CC1(C)CC(=O)C(C2c3ccccc3S(=O)(=O)c3ccccc32)C(=O)C1 | 7.14% (inactive)
18 | O=C(c1cnc(Cl)c(Cl)c1)N1CCN(S(=O)(=O)c2ccc(F)cc2)CC1 | -7.24% (inactive)
19 | CCN(CC)C(=O)c1sc2nc(-c3ccccc3)ccc2c1N | 63.5% (active)
20 | CC1CN(c2nc(Nc3ccccc3)nc(N)c2[N+](=O)[O-])CC(C)O1 (stereo unspecified) | 1.21% (inactive)
21 | O=c1cc(-c2ccc(O)cc2)oc2c([C@@H]3O[C@H](CO)[C@@H](O)[C@H](O)[C@H]3O)c(O)cc(O)c12 | -8.35% (inactive)
22 | CCn1ccnc1CNC(=O)CC1C(=O)NCCN1Cc1ccc(F)cc1Cl (stereo unspecified) | 8.96% (inactive)
23 | CCCCCCCCn1c2c(c(=N)c3c1CCC3)CCCC2 | -1.22% (inactive)
24 | O=C(Nc1cc(S(=O)(=O)N2CCOCC2)ccc1Cl)c1cc(=O)c2ccccc2o1 | 2.68% (inactive)
25 | COc1ccccc1C1C(C#N)=C(N)Oc2c1c(-c1ccccc1)nn2-c1ccccc1 (stereo unspecified) | 10.5% (inactive)
26 | O=c1[nH]cccc1-c1nc2ccccc2n1Cc1ccc(Cl)cc1 | -10.6% (inactive)

Row | Compound | max response
27 | N#Cc1ccc(CSc2nnc(-c3ccccn3)n2-c2ccc(Cl)cc2)cc1 | -3.26% (inactive)
28 | CCc1ccc(NC(=O)N2CCc3ccccc3C2)cc1 | 49.7% (active)
29 | Cc1ccc2sc(NNC(=O)c3ccc4c(c3)OCCO4)nc2c1C | 5.17% (inactive)
30 | Fc1ccc(-c2nnc(CSc3nnc(-c4ccc5c(c4)OCO5)o3)o2)cc1 | 26% (active)
31 | CC(=O)N(CCCN(C)C)c1nc2ccc(C)cc2s1 | 7.76% (inactive)
32 | O=C(CC1N=C2c3ccccc3N=C(SCc3ccccc3Cl)N2C1=O)NCc1ccco1 (stereo unspecified) | 18% (active)
33 | CC(C)N1CCC(NC(=O)Nc2ccccc2)CC1 | -2.49% (inactive)
34 | COc1cc(OC)c(C(=O)OC(C)C(=O)Nc2cc(C(F)(F)F)ccc2Cl)cc1OC (stereo unspecified) | 4.97% (inactive)
35 | COCCCN1C(=O)C(=O)/C(=C(/O)c2ccc(S(=O)(=O)N3CCOCC3)cc2)C1c1ccc(F)cc1 (stereo unspecified) | -2.34% (inactive)
36 | Cc1cccc(-n2cnc(C(=O)Nc3cccnc3)c2)n1 | 25.5% (active)
37 | COc1cnc(SCc2ccc(Cl)c(Cl)c2)nc1Cl | 2.3% (inactive)
38 | COc1ccccc1CN(C)c1nnnn1-c1ccccc1 | -3.28% (inactive)
39 | COc1ccc2c(c1)CCc1c(C(=O)N3CCCC3)noc1-2 | 36.2% (active)
40 | Cc1cccc(C(=O)NNC(=O)CSc2nnc(C(C)C)n2C)c1 | -5.35% (inactive)
41 | COCCn1c(SCC(=O)Nc2cc(OC)ccc2OC)nc2c(c1=O)SC(C)C2 (stereo unspecified) | -1.66% (inactive)
42 | Cc1nnc(CN(C)Cc2cn[nH]c2-c2ccc(-c3ccccc3)cc2)o1 | 14.6% (active)
43 | O=C(Nn1cnc2ccccc2c1=O)c1ccc(F)cc1Cl | 22.9% (active)
44 | CC(C)CCn1cnc2c1c(=O)n(CC(=O)NC(N)=O)c(=O)n2Cc1ccccc1 | -9.03% (inactive)
45 | Cc1cc(S(=O)(=O)NC2CCCC2)ccc1-n1cnnn1 | -1.68% (inactive)
46 | O=C(CC(NC(=O)c1ccccc1)c1ccccc1)Nc1ccc(F)c(F)c1 (stereo unspecified) | 1.73% (inactive)
47 | COc1ccc(OC)c(S(=O)(=O)Nc2cccc(-c3ccc4nncn4n3)c2)c1 | -3.34% (inactive)
48 | COC(=O)c1c(NC(C)=O)sc(C(=O)Nc2ccccc2OC)c1C | -2% (inactive)
49 | COc1c(O)ccc2c1CN1CCc3cc4c(cc3C1C2)OCO4 (stereo unspecified) | -3.13% (inactive)
50 | O=C(NC1CCCCC1)C1CCC(CNS(=O)(=O)c2ccccc2)CC1 (stereo unspecified) | -1.26% (inactive)
51 | CCOC(=O)c1[nH]c2c(c1C)C(=O)CC(c1ccc(N(C)C)cc1)C2 (stereo unspecified) | 25.5% (active)
52 | CS(=O)(=O)N(CC(=O)N1CCN(Cc2ccccc2)CC1)c1ccc2c(c1)OCCO2 | -2.95% (inactive)

Row | Compound | max response
53 | Cc1ccccc1Nc1nc(N)nc(CN2CCN(c3ccccn3)CC2)n1 | 0.552% (inactive)
54 | COc1ccc(CNC(=O)c2ccc(Br)s2)cc1OC | 10.2% (inactive)
55 | O=S(=O)(Cc1nnnn1-c1ccccc1)c1ccccc1 | -0.262% (inactive)
56 | COC(=O)CSc1nc2ccccc2c(=O)n1Cc1ccccc1 | 12.7% (inactive)
57 | COc1ccc(C(C)NC(=O)C23CC4CC(CC(C4)C2)C3)cc1 (stereo unspecified) | -0.477% (inactive)
58 | O=C(c1cc2c(s1)CCC2)N1CCN(c2ccccc2)CC1 | 35.8% (active)
59 | COc1cc(C(=O)NNC(=O)c2ccc(S(=O)(=O)N3CCCCC3)cc2)cc(OC)c1OC | -1.13% (inactive)
60 | O=C1Nc2cc(C(=O)N3CCN(c4ccc(F)cc4)CC3)ccc2NC1CSCc1cccc(F)c1 (stereo unspecified) | 2.89% (inactive)
61 | CC(C)c1ccc(NC(=O)NC2CCCCC2)cc1 | 44.1% (active)
62 | CC(=O)Cc1nsc(NC(=O)c2ccc(Cl)cc2Cl)n1 | 27.8% (inactive)
63 | COc1ccc(-c2cc3nc(C)c(CCC(=O)NC(C)CCc4ccco4)c(C)n3n2)c(OC)c1 (stereo unspecified) | 8.95% (inactive)
64 | NS(=O)(=O)c1ccc2nc(NC(=O)C3=COCCO3)sc2c1 | 31% (active)
65 | CCN(C(=O)COc1ccc(C(=O)c2ccccc2)cc1)c1ccccc1 | 8.19% (inactive)
66 | COc1ccc(C(C[N+](=O)[O-])n2nc(C)cc2C)cc1 (stereo unspecified) | -0.331% (inactive)
67 | CCc1ccc(NC(=O)CN2CCC(C(=O)c3ccc(OC)cc3)CC2)cc1 | -4.07% (inactive)
68 | Cc1ccc(S(=O)(=O)NCC(=O)N2CCOCCOCCOCCOCC2)cc1 | -3.49% (inactive)
69 | Cc1ccc(NC(=O)Cn2nc(C)c3ccccc3c2=O)c(C)c1 | -1.38% (inactive)
70 | O=S(=O)(Nc1ccccc1)c1ccc(NS(=O)(=O)c2cccs2)cc1 | -2.66% (inactive)
71 | CCc1nnc(NC(=O)/C=C/c2ccc(C)o2)s1 | 21.2% (active)
72 | COc1ccc(OCC(=O)NNC(=O)c2cccc(C)c2)cc1 | -1.89% (inactive)
73 | CCCOC(=O)c1c(NC(=O)c2cnn3c2NC(c2ccccc2)CC3C(F)(F)F)sc2c1CCCC2 (stereo unspecified) | -8.8% (inactive)
74 | CC(=O)NCCc1nc2cc(NC(=O)c3ccccc3)ccc2n1C | 20.2% (inactive)
75 | CCCn1c(=O)c(C(=O)Nc2cc(C)ccn2)c(O)c2ccccc21 | 9.34% (active)
76 | Cc1cccc(N2C(=O)c3ccc(C(=O)Nc4cccc(C(=O)O)c4)cc3C2=O)c1 | 10.2% (inactive)
77 | O=C(CNC1CCCCC1)NCC1(c2ccccc2)CCCC1 | -3.76% (inactive)
78 | O=C(NCCc1c[nH]c2ccccc12)c1cccc(Br)c1 | 27.9% (active)

Row | Compound | max response
79 | COc1ccc(-c2cc(C3CCN(c4ncccc4[N+](=O)[O-])CC3)[nH]n2)cc1 | -2.37% (inactive)
80 | CCOCCOC(=O)C1=C(C)NC(=O)NC1c1ccc2c(c1)OCO2 (stereo unspecified) | -1.93% (inactive)
81 | CCC(CC)c1nnc(NC(=O)/C=C/c2ccco2)s1 | 17.5% (inactive)
82 | CC(Oc1ccccc1[N+](=O)[O-])C(=O)N/N=C/c1ccoc1 (stereo unspecified) | -2.14% (inactive)
83 | O=C(Nc1ccccc1Cl)Nc1cccc2cccnc12 | 31.2% (active)
84 | Cc1cccc(C)c1NC(=O)CS(=O)CC(=O)N1CCN(c2ccccc2)CC1 (stereo unspecified) | -5.35% (inactive)
85 | O=C(Nc1ccc2c(c1)OCCO2)c1ccc(Cl)c(S(=O)(=O)N2CCCCC2)c1 | 45.3% (active)
86 | O=C(C(=O)N1CCc2ccccc2C1)N1CCc2ccccc2C1 | -2.04% (inactive)
87 | Cc1ccccc1CC1(CO)CCCN(Cc2ccc3c(c2)OCCO3)C1 (stereo unspecified) | -2.18% (inactive)
88 | CC(C)(C)NC(=O)NC(=O)COC(=O)CCC1CCCCC1 | -2.12% (inactive)
89 | O=C(C[C@H]1C(=O)N(c2ccc(F)c(F)c2)C[C@@H]1Cc1ccccc1)Nc1ccccc1 | 2.14% (inactive)
90 | CCO[C@H]1OC(C(=O)N2CCCCCCC2)=C[C@@H](c2ccc(C(F)(F)F)cc2)[C@@H]1CCCO | -3.3% (inactive)
91 | CC(=O)c1c(Nc2ccccc2)sc(C(=O)c2ccccc2)c1C | 0.579% (inactive)
92 | CN(C)c1ccc(CNC2C3CC4CC(C3)CC2C4)cc1 (stereo unspecified) | -2.32% (inactive)
93 | Cc1ccc(S(=O)(=O)N(CC(O)CN2CCCCC2)c2cccc([N+](=O)[O-])c2)cc1 (stereo unspecified) | -3.71% (inactive)
94 | CC(C)C(=O)Nc1ccc2oc(=O)ccc2c1 | -3.4% (inactive)
95 | CC(=O)c1ccc(OCC(O)CN2CCN(S(=O)(=O)c3cccc(Br)c3)CC2)cc1 (stereo unspecified) | -0.615% (inactive)
96 | Cc1ccc(/C=C2/SC(=S)N(CCC(=O)NCCCN3CCOCC3)C2=O)cc1 | 11.5% (active)
97 | COc1cc(C(=O)OCC(=O)NC(C)CCc2ccccc2)cc(OC)c1OC (stereo unspecified) | -8.18% (inactive)
98 | Cc1cc(C(=O)COC(=O)c2cccs2)c(C)n1-c1c(C)n(C)n(-c2ccccc2)c1=O | 16.4% (inactive)
99 | COc1ccc(C2c3[nH]c4ccccc4c3C[C@H]3C(=O)N(CC(C)C)CC(=O)N23)c(OC)c1 (stereo partly specified) | -3.45% (inactive)
100 | O=C(NCCNc1ccc([N+](=O)[O-])cc1Cl)c1ccccc1F | 12.9% (inactive)
101 | O=C(Nc1ccc2c(c1)OCO2)c1sc2cc(Cl)ccc2c1Cl | 2.36% (inactive)
